Data reported in PubChem BioAssay (EPA / NIEHS).
Calls of active or inactive are those of the source. How the source made its calls, unless noted: active means hit-call score of the fitted dose curve at least 0.9, where 1 is the maximum; inactive means score below 0.9.

What was measured:
[1] = read-out: Protein phosphatase 2A (PPP2R4), PTPA (gene 5524); assay: LTEA_HepaRG_PPP2R4: Life Technologies and Expression Analysis (LTEA) Assay for Protein phosphatase 2A (PPP2R4) using HepaRG (AID 2283522); settings: mRNA level, 48 h; actives raise or lower the signal
Outline: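 Expression was quantified by Fluidigm qRT-PCR normalised to three housekeeping genes after 48 h treatment. Human HepaRG cells received an 8-point series from 100 µM downward by half-logs, in duplicate with 0.5% DMSO vehicle and 1 mM phenobarbital as induction control.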

[2] = read-out: Phosphatase and tensin (PTEN), PTEN (gene 5728); assay: LTEA_HepaRG_PTEN: Life Technologies and Expression Analysis (LTEA) Assay for Phosphatase and tensin (PTEN) using HepaRG (AID 2283523); settings: mRNA level, 48 h; actives raise or lower the signal
Outline: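 HepaRG, 48 h exposure, 8-pt half-log series from 100 uM top, 0.5% DMSO vehicle, duplicates. Readout: Fluidigm qRT-PCR of PTEN transcript; housekeeping normalization (ACTB, GAPDH, POLR2A). Gain or loss fitted relative to DMSO baseline.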

[3] = read-out: solute carrier (SLC22A1), SLC22A1 (gene 6580); assay: LTEA_HepaRG_SLC22A1: Life Technologies and Expression Analysis (LTEA) Assay for solute carrier (SLC22A1) using HepaRG (AID 2283524); settings: mRNA level, 48 h; actives raise or lower the signal;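 on AC50: differentiated human HepaRG liver cells in serum-free induction medium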
Outline: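 qRT-PCR readout (TaqMan, Fluidigm arrays) of SLC22A1 transcript, normalized to three housekeeping genes; bidirectional curve fit relative to 0.5% DMSO vehicle. Differentiated human HepaRG cells, 48 h chemical exposure, top concentration 100 uM, half-log steps, eight points.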

[4] = read-out: Pyruvate Dehydrogenase Kinase 4 (PDK4), PDK4 (gene 5166); assay: LTEA_HepaRG_PDK4: Life Technologies and Expression Analysis (LTEA) Assay for Pyruvate Dehydrogenase Kinase 4 (PDK4) using HepaRG (AID 2283525); settings: mRNA level, 48 h; actives raise or lower the signal
Outline: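 HepaRG (human liver line), 48 h chemical exposure, 8-pt half-log CRC top 100 uM, 0.5% DMSO vehicle, duplicates. Readout: TaqMan qRT-PCR of PDK4 mRNA, housekeeping-normalized; gain/loss fit relative to DMSO baseline.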

[5] = read-out: NAD(P)H dehydrogenase [quinone] 1 (NQO1), NQO1 (gene 1728); assay: LTEA_HepaRG_NQO1: Life Technologies and Expression Analysis (LTEA) Assay for NAD(P)H dehydrogenase [quinone] 1 (NQO1) using HepaRG (AID 2283526); settings: mRNA level, 48 h; actives raise or lower the signal
Outline: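 NQO1 transcript induction or loss measured by TaqMan qRT-PCR, referenced to three housekeeping genes and fitted bidirectionally against 0.5% DMSO. HepaRG cultures exposed 48 h, duplicate, eight-point half-log series, top 100 uM.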

[6] = read-out: Nuclear factor erythroid 2-related factor 2 (Homo sapiens) (UniProt Q16236); assay: LTEA_HepaRG_NFE2L2: Life Technologies and Expression Analysis (LTEA) Assay for Nuclear factor erythroid 2-related factor 2 (NFE2L2) Transcription Factor using HepaRG (AID 2283527); settings: mRNA level, 48 h; actives raise or lower the signal
Outline: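 HepaRG, 48 h dosing, 8-pt half-log series from 100 uM in 0.5% DMSO, duplicates. Read-out: NFE2L2 mRNA by qRT-PCR (ACTB/GAPDH/POLR2A normalization). Bidirectional curve fit vs DMSO baseline.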

[7] = read-out: succinate dehydrogenase complex iron sulfur subunit B (SDHB), SDHB (gene 6390); assay: LTEA_HepaRG_SDHB: Life Technologies and Expression Analysis (LTEA) Assay for succinate dehydrogenase complex iron sulfur subunit B (SDHB) using HepaRG (AID 2283528); settings: mRNA level, 48 h; actives raise or lower the signal
Outline: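 SDHB transcript level read by TaqMan qRT-PCR, housekeeping-normalised (ACTB, GAPDH, POLR2A), after 48 h chemical treatment of plated HepaRG cells; eight concentrations top 100 uM, half-log steps, 0.5% DMSO, duplicates; fitted both directions against DMSO.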

[8] = read-out: Signal transducer and activator of transcription 3 (Homo sapiens) (UniProt P40763); assay: LTEA_HepaRG_STAT3: Life Technologies and Expression Analysis (LTEA) Assay for Signal transducer and activator of transcription (STAT3) using HepaRG (AID 2283529); settings: mRNA level, 48 h; actives raise or lower the signal
Outline: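 HepaRG, 48 h exposure, 8-pt half-log series (top 100 uM), 0.5% DMSO vehicle, duplicates. Readout: STAT3 transcript by Fluidigm qRT-PCR, housekeeping-normalized; bidirectional fit vs DMSO baseline.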

[9] = read-out: solute carrier (SLCO1B1), SLCO1B1 (gene 10599); assay: LTEA_HepaRG_SLCO1B1: Life Technologies and Expression Analysis (LTEA) Assay for solute carrier (SLCO1B1) using HepaRG (AID 2283530); settings: mRNA level, 48 h; actives raise or lower the signal
Outline: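 SLCO1B1 transcript levels were quantified by TaqMan qRT-PCR using three housekeeping genes for normalization. This followed 48 h chemical exposure (100 uM top, half-log, 8 points, 0.5% DMSO) of HepaRG liver cells, with gain or loss fitted relative to DMSO.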

[10] = read-out: sulfotransferase 2A1 (SULT2A1), SULT2A1 (gene 6822); assay: LTEA_HepaRG_SULT2A1: Life Technologies and Expression Analysis (LTEA) Assay for sulfotransferase 2A1 (SULT2A1) using HepaRG (AID 2283531); settings: mRNA level, 48 h; actives raise or lower the signal
Outline: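 Expression change of SULT2A1, by qRT-PCR with three housekeeping-gene normalization, was scored bidirectionally versus DMSO. Cells: differentiated HepaRG, dosed in duplicate for 48 h across 8 points, highest 100 µM, half-log dilution, 0.5% DMSO.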

[11] = read-out: Transforming Growth Factor (TGFA), TGFA (gene 7039); assay: LTEA_HepaRG_TGFA: Life Technologies and Expression Analysis (LTEA) Assay for Transforming Growth Factor (TGFA) using HepaRG (AID 2283532); settings: mRNA level, 48 h; actives raise or lower the signal
Outline: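 qRT-PCR read-out of TGFA transcript, normalized to three housekeeping genes, fitted bidirectionally against 0.5% DMSO baseline. Human HepaRG cultures received chemicals for 48 h at eight half-log concentrations, top 100 uM.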

[12] = read-out: Transforming Growth Factor (TGFB1), TGFB1 (gene 7040); assay: LTEA_HepaRG_TGFB1: Life Technologies and Expression Analysis (LTEA) Assay for Transforming Growth Factor (TGFB1) Transporter using HepaRG (AID 2283533); settings: mRNA level, 48 h; actives raise or lower the signal
Outline: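 TGFB1 transcript measured by qRT-PCR with normalisation to three housekeeping genes (ACTB, GAPDH, POLR2A); human HepaRG line treated in duplicate for 48 hr with an 8-point series topping at 100 uM, 0.5% DMSO vehicle, bidirectionally fitted.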

[13] = read-out: TIMP1, TIMP1 (gene 7076); assay: LTEA_HepaRG_TIMP1: Life Technologies and Expression Analysis (LTEA) Assay for TIMP1 using HepaRG (AID 2283534); settings: mRNA level, 48 h; actives raise or lower the signal
Outline: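 Bidirectional change in TIMP1 transcript versus 0.5% DMSO, measured by TaqMan qRT-PCR with three housekeeping genes for normalization. HepaRG human liver cells dosed 48 h in duplicate, top concentration 100 uM with half-log dilutions.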

[14] = read-out: Tumor necrosis factor receptor 1 (TNFRSF1A), TNFRSF1A (gene 7132); assay: LTEA_HepaRG_TNFRSF1A: Life Technologies and Expression Analysis (LTEA) Assay for Tumor necrosis factor receptor 1 (TNFRSF1A) using HepaRG (AID 2283535); settings: mRNA level, 48 h; actives raise or lower the signal
Outline: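 mRNA measured by qRT-PCR (TaqMan, Fluidigm arrays) against ACTB/GAPDH/POLR2A housekeepers after 48 h chemical exposure of HepaRG cells. Top concentration 100 uM, half-log 8-point series, duplicates; vehicle 0.5% DMSO, both fit directions.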

[15] = read-out: Thyroid Hormone Responsive (THRSP), THRSP (gene 7069); assay: LTEA_HepaRG_THRSP: Life Technologies and Expression Analysis (LTEA) Assay for Thyroid Hormone Responsive (THRSP) using HepaRG (AID 2283536); settings: mRNA level, 48 h; actives raise or lower the signal
Outline: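 qRT-PCR read-out (Fluidigm TaqMan), housekeeping-normalized (ACTB/GAPDH/POLR2A). HepaRG, 48 h chemical exposure, 8-pt half-log series from 100 uM in 0.5% DMSO, duplicates. Bidirectional curve fit vs 0.5% DMSO baseline.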

[16] = read-out: Cellular tumor antigen p53 (Homo sapiens) (UniProt P04637); assay: LTEA_HepaRG_TP53: Life Technologies and Expression Analysis (LTEA) Assay for Tumor Protein P53 (TP53) using HepaRG (AID 2283537); settings: mRNA level, 48 h; actives raise or lower the signal
Outline: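 TP53 transcript measured by qRT-PCR, normalized to three housekeeping genes, after 48 h treatment of human HepaRG cultures with chemicals from 100 uM downward in half-log steps (0.5% DMSO vehicle, serum-free induction medium). Up- or down-regulation fitted against DMSO.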

[17] = read-out: UDP glucuronosyltransferase (UGT1A1), UGT1A1 (gene 54658); assay: LTEA_HepaRG_UGT1A1: Life Technologies and Expression Analysis (LTEA) Assay for UDP glucuronosyltransferase (UGT1A1) using HepaRG (AID 2283538); settings: mRNA level, 48 h; actives raise or lower the signal
Outline: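 UGT1A1 transcript level, measured by qRT-PCR with three housekeeping genes for normalization, after 48 h treatment of human HepaRG cells (0.5% DMSO, duplicates, up to 100 uM, half-log steps, 8 points). Curves fit both directions against DMSO baseline.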

[18] = read-out: UDP glucuronosyltransferase (UGT1A6), UGT1A6 (gene 54578); assay: LTEA_HepaRG_UGT1A6: Life Technologies and Expression Analysis (LTEA) Assay for UDP glucuronosyltransferase (UGT1A6) using HepaRG (AID 2283539); settings: mRNA level, 48 h; actives raise or lower the signal
Outline: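 Expression was quantified by TaqMan qRT-PCR on Fluidigm arrays with ACTB/GAPDH/POLR2A normalization and bidirectional fitting against 0.5% DMSO. HepaRG cells (~100,000/well) were treated in duplicate for 48 h at eight half-log concentrations up to 100 uM in serum-free induction medium.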

[19] = read-out: X-box binding protein 1 (XBP1), XBP1 (gene 7494); assay: LTEA_HepaRG_XBP1: Life Technologies and Expression Analysis (LTEA) Assay for X-box binding protein 1 (XBP1) using HepaRG (AID 2283540); settings: mRNA level, 48 h; actives raise or lower the signal
Outline: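 XBP1 transcript by qRT-PCR (housekeeping-normalized: ACTB, GAPDH, POLR2A) after 48 h chemical treatment of HepaRG cells, 8-point half-log series topping at 100 uM, vehicle 0.5% DMSO. Gain and loss of signal fitted relative to DMSO.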

[20] = LTEA_HepaRG_LDH_cytotoxicity: Cytotoxicity Assessment in the Life Technologies and Expression Analysis (LTEA) Assay (AID 2283563; active means hit-call score of the fitted dose curve at least 0.9, where 1 is the maximum;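 on AC50: LDH activity released into spent culture medium as a marker of cell death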)
Outline: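 LDH release into culture medium read after 48 h chemical treatment of HepaRG cells. Duplicate wells, eight-point half-log series topping at 100 uM, 0.5% DMSO vehicle and baseline.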

Measured: AC50

Sequence of Signal transducer and activator of transcription 3 (Homo sapiens) (P40763 whole entry, looked up): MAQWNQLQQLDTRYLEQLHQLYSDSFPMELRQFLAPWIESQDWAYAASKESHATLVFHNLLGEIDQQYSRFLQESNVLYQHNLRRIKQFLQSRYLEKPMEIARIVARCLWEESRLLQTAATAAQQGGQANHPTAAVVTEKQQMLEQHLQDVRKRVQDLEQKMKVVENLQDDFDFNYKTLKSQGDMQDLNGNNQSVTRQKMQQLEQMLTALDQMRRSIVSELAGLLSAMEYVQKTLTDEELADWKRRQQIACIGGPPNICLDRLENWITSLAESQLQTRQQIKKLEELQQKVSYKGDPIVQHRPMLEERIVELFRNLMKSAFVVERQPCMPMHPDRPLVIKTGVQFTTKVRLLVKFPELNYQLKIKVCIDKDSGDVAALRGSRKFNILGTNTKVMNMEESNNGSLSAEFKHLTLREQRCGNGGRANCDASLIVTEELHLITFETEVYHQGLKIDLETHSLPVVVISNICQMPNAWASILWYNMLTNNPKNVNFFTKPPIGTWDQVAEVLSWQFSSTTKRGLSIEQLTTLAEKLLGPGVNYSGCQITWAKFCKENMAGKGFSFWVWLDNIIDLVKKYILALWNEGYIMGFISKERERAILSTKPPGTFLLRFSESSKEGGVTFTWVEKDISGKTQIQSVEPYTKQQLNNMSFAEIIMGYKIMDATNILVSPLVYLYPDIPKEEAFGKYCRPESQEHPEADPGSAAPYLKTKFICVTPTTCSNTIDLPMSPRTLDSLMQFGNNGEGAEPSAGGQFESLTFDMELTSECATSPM
Sequence of Nuclear factor erythroid 2-related factor 2 (Homo sapiens) (Q16236 whole entry, looked up): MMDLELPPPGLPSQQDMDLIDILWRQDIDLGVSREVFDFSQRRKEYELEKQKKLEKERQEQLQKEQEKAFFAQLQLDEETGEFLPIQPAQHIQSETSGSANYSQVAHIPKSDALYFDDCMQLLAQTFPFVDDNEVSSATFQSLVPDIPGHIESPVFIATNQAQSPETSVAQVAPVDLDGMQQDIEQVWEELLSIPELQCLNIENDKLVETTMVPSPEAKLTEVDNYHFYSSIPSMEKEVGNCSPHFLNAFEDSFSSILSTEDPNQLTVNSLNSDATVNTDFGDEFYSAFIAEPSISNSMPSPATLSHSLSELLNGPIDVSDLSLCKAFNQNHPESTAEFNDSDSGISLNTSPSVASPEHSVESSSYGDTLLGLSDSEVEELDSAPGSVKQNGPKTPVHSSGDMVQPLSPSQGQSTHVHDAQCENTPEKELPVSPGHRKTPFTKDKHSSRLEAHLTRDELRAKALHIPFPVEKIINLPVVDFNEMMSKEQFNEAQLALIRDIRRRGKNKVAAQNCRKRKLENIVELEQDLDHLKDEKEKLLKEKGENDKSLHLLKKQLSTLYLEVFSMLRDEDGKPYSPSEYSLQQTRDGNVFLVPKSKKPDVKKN
Sequence of Cellular tumor antigen p53 (Homo sapiens) (P04637 whole entry, looked up): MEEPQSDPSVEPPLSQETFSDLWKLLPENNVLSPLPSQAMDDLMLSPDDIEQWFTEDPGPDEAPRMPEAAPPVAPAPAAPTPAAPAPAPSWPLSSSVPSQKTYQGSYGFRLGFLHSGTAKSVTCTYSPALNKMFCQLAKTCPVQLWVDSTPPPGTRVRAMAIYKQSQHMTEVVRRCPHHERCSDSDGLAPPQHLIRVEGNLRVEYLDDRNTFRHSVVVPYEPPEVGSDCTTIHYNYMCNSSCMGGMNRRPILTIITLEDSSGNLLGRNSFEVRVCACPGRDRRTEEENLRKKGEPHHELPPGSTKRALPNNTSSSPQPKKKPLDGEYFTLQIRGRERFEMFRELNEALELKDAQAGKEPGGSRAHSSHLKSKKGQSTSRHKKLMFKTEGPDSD

CCN(CC)N=O
inactive: all assays above

O=P(OCCCl)(OCCCl)OCCCl
active: [1] 50 µM
not listed: [18]
inactive: all other assays above

O=C(N[C@H](c1ccccc1)[C@@H]1CN2CCC1CC2)c1c(Cl)ccc(C(F)(F)F)c1Cl
inactive: [4] | [5] | [7] | [15] | [16]
active: [1] 75.3 µM | [2] 77.8 µM | [3] 72.1 µM | [6] 71.5 µM | [8] 83.3 µM | [9] 73.9 µM | [10] 73.2 µM | [11] 46.2 µM | [12] 46.2 µM | [13] 64.9 µM | [14] 73.9 µM | [17] 63.8 µM | [19] 73.9 µM | [20] 51.9 µM

CC(O)CCO (configuration not stated)
inactive: all assays above

CO[C@@H]1[C@H](OC(=O)NC(=O)CCl)CC[C@]2(CO2)[C@H]1[C@@]1(C)O[C@@H]1CC=C(C)C
inactive: all assays above

CCOc1cccc(C2(N3CCN(c4ccccc4)CC3)CCC(C)CC2)c1 (configuration not stated)
active: [17] 43.5 µM
inactive: all other assays above

ClCCOCCCl
not listed: [18]
inactive: all other assays above
